PubChem BioAssay (NCATS)
Several values for one entry are separate records, joined by “and”; a condition that tells them apart may be missing. Equal entries are not always repeated. Records with an inconclusive call do not appear. Unmarked numbers belong to inactive results. Activity calls are given as the source filed them. The call rests on the fitted dose curve; in most records, active means well fitted curve in the direction sought with a large enough effect; inconclusive means small, poorly fitted or top-dose-only effect, or another doubt; inactive means no such curve, though single readings can be large; an effect the other way counts as inactive or inconclusive.

target: Voltage-gated inwardly rectifying potassium channel KCNH2 (Homo sapiens) (UniProt Q12809); assay: qHTS Assay for Small Molecule Inhibitors of the Human hERG Channel Activity (AID 588834); details: U2OS BacMam hERG, FluxOR thallium flux fluorescence; series mostly up to 46.1 µM; activity change, negative = inhibition: at the top concentration;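 further: lower thallium flux fluorescence means stronger hERG block; nearly all actives have a fitted effect of over 50% in size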; on activity change, negative = inhibition: top concentration of the series differs between compounds; on the % scale 0 is the no-effect control and ±100 the full control effect
How it was run: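 Step 1: BacMam hERG transduction of U2OS, 4 hrs RT. Step 2: overnight 37 °C, plate 2000 cells/well, 4 hr. Step 3: FluxOR load, compound 10 min, stimulate, read fluorescence.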
Potency means the concentration at half of the fitted maximal effect.

Chain of Voltage-gated inwardly rectifying potassium channel KCNH2 (Homo sapiens) (Q12809 whole entry, looked up): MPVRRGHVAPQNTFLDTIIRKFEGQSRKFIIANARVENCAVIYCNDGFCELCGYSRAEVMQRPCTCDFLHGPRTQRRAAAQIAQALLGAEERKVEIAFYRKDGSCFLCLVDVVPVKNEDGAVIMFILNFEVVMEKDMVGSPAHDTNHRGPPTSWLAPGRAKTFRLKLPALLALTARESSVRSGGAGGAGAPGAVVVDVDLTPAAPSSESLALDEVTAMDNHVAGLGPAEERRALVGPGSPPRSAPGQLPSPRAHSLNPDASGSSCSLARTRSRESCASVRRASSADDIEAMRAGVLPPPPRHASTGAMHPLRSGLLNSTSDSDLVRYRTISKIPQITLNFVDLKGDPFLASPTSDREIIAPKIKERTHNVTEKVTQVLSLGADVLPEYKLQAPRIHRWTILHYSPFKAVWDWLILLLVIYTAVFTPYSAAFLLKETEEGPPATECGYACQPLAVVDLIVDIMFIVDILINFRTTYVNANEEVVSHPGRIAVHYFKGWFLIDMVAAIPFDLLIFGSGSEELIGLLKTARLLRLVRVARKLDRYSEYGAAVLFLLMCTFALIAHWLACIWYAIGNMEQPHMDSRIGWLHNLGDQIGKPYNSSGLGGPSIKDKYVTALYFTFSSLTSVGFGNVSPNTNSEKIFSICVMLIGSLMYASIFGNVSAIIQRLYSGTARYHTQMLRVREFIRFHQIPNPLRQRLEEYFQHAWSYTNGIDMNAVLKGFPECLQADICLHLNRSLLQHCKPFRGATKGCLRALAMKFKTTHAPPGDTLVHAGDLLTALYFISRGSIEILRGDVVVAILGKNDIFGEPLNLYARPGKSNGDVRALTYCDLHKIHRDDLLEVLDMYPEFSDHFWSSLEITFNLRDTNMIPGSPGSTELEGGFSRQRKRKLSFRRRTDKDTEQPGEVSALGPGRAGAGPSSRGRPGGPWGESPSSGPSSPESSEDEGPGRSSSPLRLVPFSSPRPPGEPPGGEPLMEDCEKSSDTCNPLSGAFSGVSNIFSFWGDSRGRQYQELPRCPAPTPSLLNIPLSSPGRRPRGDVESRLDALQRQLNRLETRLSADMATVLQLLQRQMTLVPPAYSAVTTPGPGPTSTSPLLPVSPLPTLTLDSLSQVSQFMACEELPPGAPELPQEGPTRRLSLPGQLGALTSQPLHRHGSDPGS

Question: With `O=C(O)CP(=O)(O)O` as the compound, how does the “activity change, negative = inhibition” value read?
Answer: 3.08%

Question: For `OCCN1CCN(CCCN2c3ccccc3C=Cc3ccccc32)CC1`, which Potency is on record?
Answer: 12.6 µM (active)

Question: For `CC(=O)Oc1cc(C(C)C)c(OCCN(C)C)cc1C`, which Potency is on record?
Answer: inactive

Question: For `CC(C)NNC(=O)c1ccncc1`, which Potency is on record?
Answer: inactive

Question: With `CN1CCN(C2=Nc3ccccc3Oc3ccc(Cl)cc32)CC1` as the compound, how does the Potency read?
Answer: 11.2 µM (active) and 10 µM (active)

Question: Which Potency does the source give for `CCN(CC)CCOCCOC(=O)C1(c2ccccc2)CCCC1` here?
Answer: 12.6 µM (active)

Question: Which Potency does the source give for `CCCN1C[C@H](CSC)C[C@@H]2c3cccc4[nH]cc(c34)C[C@H]21` here?
Answer: 12.6 µM (active) and 2 µM (active)

Question: For `CCN(CC)CCCN(c1ccccc1)C1Cc2ccccc2C1`, which Potency is on record?
Answer: 0.794 µM (active)

Question: Which “activity change, negative = inhibition” value does the source give for `NCCCNCCSP(=O)(O)O` here?
Answer: 4.34%

Question: Which “activity change, negative = inhibition” value does the source give for `CNC1(C)C2CCC(C2)C1(C)C` (stereo unspecified) here?
Answer: -9.08%

Question: With `CCO/C([O-])=N/c1c[n+](N2CCOCC2)no1` as the compound, how does the Potency read?
Answer: inactive

Question: With `CCn1cc(C(=O)O)c(=O)c2cc3c(cc21)OCO3` as the compound, how does the Potency read?
Answer: inactive

Question: Which “activity change, negative = inhibition” value does the source give for `CCCOc1ccccc1-c1nc2n[nH]nc2c(=O)[nH]1` here?
Answer: 13.3%

Question: With `Brc1c(NC2=NCCN2)ccc2nccnc12` as the compound, how does the Potency read?
Answer: inactive

Question: Which Potency does the source give for `Cc1cc(C)c(/C=C2\C(=O)Nc3ccccc32)[nH]1` here?
Answer: 25.1 µM (active) and 7.94 µM (active)

target: Luciferin 4-monooxygenase (Photinus pyralis) (UniProt P08659); assay: Biochemical firefly luciferase enzyme assay for NPC (AID 624030); further: nearly all actives have a fitted effect of over 70% in size;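 on activity change, negative = inhibition: purified P. pyralis luciferase at 10 nM with luciferin and ATP substrate; 0% = DMSO and -100% = full luciferase inhibition by PTC124 control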; details: purified P. pyralis luciferase, luminescence, 5 min; series mostly up to 58.6 µM; activity change, negative = inhibition: at the top concentration
How it was run: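 Direct inhibition of firefly luciferase enzyme (10 nM final, 50 mM Tris Acetate) assessed by luminescence within 5 minutes. Percent activity scaled between DMSO and PTC124 positive control, with concentration-effect curves classified by fit quality and response.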

Chain of Luciferin 4-monooxygenase (Photinus pyralis) (P08659 whole entry, looked up): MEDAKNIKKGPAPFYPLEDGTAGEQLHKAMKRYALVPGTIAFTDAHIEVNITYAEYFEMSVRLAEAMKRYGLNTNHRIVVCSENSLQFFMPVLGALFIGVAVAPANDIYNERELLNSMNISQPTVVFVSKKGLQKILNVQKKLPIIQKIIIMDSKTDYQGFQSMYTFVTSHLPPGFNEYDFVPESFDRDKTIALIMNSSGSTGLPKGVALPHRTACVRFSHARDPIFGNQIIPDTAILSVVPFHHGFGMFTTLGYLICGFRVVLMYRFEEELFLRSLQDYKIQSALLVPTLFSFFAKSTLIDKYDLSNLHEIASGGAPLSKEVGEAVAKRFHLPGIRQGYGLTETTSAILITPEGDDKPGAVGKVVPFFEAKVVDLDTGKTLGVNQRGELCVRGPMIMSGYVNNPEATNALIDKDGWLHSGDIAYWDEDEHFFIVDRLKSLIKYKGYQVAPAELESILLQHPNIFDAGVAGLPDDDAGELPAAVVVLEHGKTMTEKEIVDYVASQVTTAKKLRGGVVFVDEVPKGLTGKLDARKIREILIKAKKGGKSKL

Question: For `O=C(CCNNC(=O)c1ccncc1)NCc1ccccc1`, which “activity change, negative = inhibition” value is on record?
Answer: -0.263%

Question: Which “activity change, negative = inhibition” value does the source give for `NS(=O)(=O)c1cc2c(cc1Cl)NC(C1CC3C=CC1C3)NS2(=O)=O` (stereo unspecified) here?
Answer: -1.78%

Question: With `NC(=O)c1ncn([C@@H]2O[C@H](CO)[C@@H](O)[C@H]2O)c1O` as the compound, how does the “activity change, negative = inhibition” value read?
Answer: 3.05%

Question: For `CCN1CCC[C@H]1CNC(=O)c1c(O)c(Cl)cc(Cl)c1OC`, which “activity change, negative = inhibition” value is on record?
Answer: 0.2%

Question: Which “activity change, negative = inhibition” value does the source give for `Cc1nnc(SCC2=C(C(=O)O)N3C(=O)[C@@H](NC(=O)Cn4cnnn4)[C@H]3SC2)s1` here?
Answer: 17.2%

Question: Which “activity change, negative = inhibition” value does the source give for `NC(N)=N/N=C/c1c(Cl)cccc1Cl` here?
Answer: 5.2%

Question: Which “activity change, negative = inhibition” value does the source give for `O=C(O)CN(CCOCCOCCN(CC(=O)O)CC(=O)O)CC(=O)O` here?
Answer: -1.75%

Question: For `CCN1CCc2nc(N)oc2CC1`, which “activity change, negative = inhibition” value is on record?
Answer: 1.94%

Question: With `Cc1ccc(Cl)c(Nc2ccccc2C(=O)O)c1Cl` as the compound, how does the “activity change, negative = inhibition” value read?
Answer: -18.2%

Question: For `CN/C(=C\[N+](=O)[O-])NCCSCc1ccc(CN(C)C)o1`, which “activity change, negative = inhibition” value is on record?
Answer: 9.07%

Question: Which “activity change, negative = inhibition” value does the source give for `CSc1ccc(C(=O)c2[nH]c(=O)[nH]c2C)cc1` here?
Answer: -9.08%

Question: With `CNCCC(Oc1ccccc1OC)c1ccccc1` (stereo unspecified) as the compound, how does the “activity change, negative = inhibition” value read?
Answer: 2.31%

Question: Which “activity change, negative = inhibition” value does the source give for `C=CCc1ccccc1OCC(O)CNC(C)C` (stereo unspecified) here?
Answer: 0.68%

Question: For `Cc1nc2ccccn2c(=O)c1CCN1CCC(C(=O)c2ccc(F)cc2)CC1`, which “activity change, negative = inhibition” value is on record?
Answer: 2.98%

Question: Which “activity change, negative = inhibition” value does the source give for `Cc1ccc(=O)n(-c2ccccc2)c1` here?
Answer: 0.601%

Question: Which Potency does the source give for `C[n+]1cc2c3c(ccc2c2ccc4cc5c(cc4c21)OCO5)OCO3` here?
Answer: 7.21 µM (active)

Question: For `CC[N+](C)(C)c1cccc(O)c1`, which “activity change, negative = inhibition” value is on record?
Answer: 2.94% [at 24.9 µM]

Question: Which “activity change, negative = inhibition” value does the source give for `COc1ccc(CCN(C)CCCC(C#N)(c2cc(OC)c(OC)c(OC)c2)C(C)C)cc1OC` (stereo unspecified) here?
Answer: 3.57%

Question: With `O=C(O)CP(=O)(O)O` as the compound, how does the “activity change, negative = inhibition” value read?
Answer: -0.221%

Question: Which Potency does the source give for `OCCN1CCN(CCCN2c3ccccc3C=Cc3ccccc32)CC1` here?
Answer: inactive

Question: Which “activity change, negative = inhibition” value does the source give for `CC(=O)Oc1cc(C(C)C)c(OCCN(C)C)cc1C` here?
Answer: 2.2% [at 24.9 µM]

Question: With `CC(C)NNC(=O)c1ccncc1` as the compound, how does the “activity change, negative = inhibition” value read?
Answer: 7.37%

Question: For `CN1CCN(C2=Nc3ccccc3Oc3ccc(Cl)cc32)CC1`, which “activity change, negative = inhibition” value is on record?
Answer: 1.21% [at 24.9 µM]

Question: Which “activity change, negative = inhibition” value does the source give for `CCN(CC)CCOCCOC(=O)C1(c2ccccc2)CCCC1` here?
Answer: -1.29%

Question: Which “activity change, negative = inhibition” value does the source give for `CCCN1C[C@H](CSC)C[C@@H]2c3cccc4[nH]cc(c34)C[C@H]21` here?
Answer: 5.9%

Question: With `CCN(CC)CCCN(c1ccccc1)C1Cc2ccccc2C1` as the compound, how does the “activity change, negative = inhibition” value read?
Answer: 13.6%

Question: With `NCCCNCCSP(=O)(O)O` as the compound, how does the “activity change, negative = inhibition” value read?
Answer: 0.344%

Question: For `CNC1(C)C2CCC(C2)C1(C)C` (stereo unspecified), which “activity change, negative = inhibition” value is on record?
Answer: 1.23%

Question: With `CCO/C([O-])=N/c1c[n+](N2CCOCC2)no1` as the compound, how does the “activity change, negative = inhibition” value read?
Answer: -1.4% [at 24.9 µM]

Question: With `CCn1cc(C(=O)O)c(=O)c2cc3c(cc21)OCO3` as the compound, how does the “activity change, negative = inhibition” value read?
Answer: 2.74%

Question: Which “activity change, negative = inhibition” value does the source give for `CCCOc1ccccc1-c1nc2n[nH]nc2c(=O)[nH]1` here?
Answer: -5.01%

Question: Which “activity change, negative = inhibition” value does the source give for `Brc1c(NC2=NCCN2)ccc2nccnc12` here?
Answer: -8.57%

Question: Which “activity change, negative = inhibition” value does the source give for `Cc1cc(C)c(/C=C2\C(=O)Nc3ccccc32)[nH]1` here?
Answer: -12.6%

test system: not listed separately; assay: S16 Schwann cell viability assay (CellTiter-Glo assay) (AID 624031); details: S16 rat Schwann cells viability, 24 h; series mostly up to 57.5 µM; activity change, negative = cytotoxicity: at the top concentration; further: nearly all actives have a fitted effect of over 70% in size;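 on activity change, negative = cytotoxicity: cellular ATP luminescence as a viability measure; plate controls were DMSO-treated cells for no effect and cell-free wells for full effect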
How it was run: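 Native S16 rat Schwann cells, 500-750 cells/well in DMEM with 10% FBS, dosed with compound after overnight culture and incubated 24h at 37 degree Celsius/5% CO2. Viability by CellTiter-Glo luminescence; % activity normalized to no-cell wells and DMSO-treated cells.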

Question: For `O=C(CCNNC(=O)c1ccncc1)NCc1ccccc1`, which “activity change, negative = cytotoxicity” value is on record?
Answer: -10.1%

Question: Which “activity change, negative = cytotoxicity” value does the source give for `NS(=O)(=O)c1cc2c(cc1Cl)NC(C1CC3C=CC1C3)NS2(=O)=O` (stereo unspecified) here?
Answer: 8.57%

Question: Which “activity change, negative = cytotoxicity” value does the source give for `NC(=O)c1ncn([C@@H]2O[C@H](CO)[C@@H](O)[C@H]2O)c1O` here?
Answer: -2.67%

Question: Which “activity change, negative = cytotoxicity” value does the source give for `CCN1CCC[C@H]1CNC(=O)c1c(O)c(Cl)cc(Cl)c1OC` here?
Answer: 0%

Question: For `Cc1nnc(SCC2=C(C(=O)O)N3C(=O)[C@@H](NC(=O)Cn4cnnn4)[C@H]3SC2)s1`, which “activity change, negative = cytotoxicity” value is on record?
Answer: 0.707%

Question: For `NC(N)=N/N=C/c1c(Cl)cccc1Cl`, which “activity change, negative = cytotoxicity” value is on record?
Answer: -10.5%

Question: With `O=C(O)CN(CCOCCOCCN(CC(=O)O)CC(=O)O)CC(=O)O` as the compound, how does the “activity change, negative = cytotoxicity” value read?
Answer: -2.99%

Question: Which “activity change, negative = cytotoxicity” value does the source give for `CCN1CCc2nc(N)oc2CC1` here?
Answer: 7.18%

Question: With `Cc1ccc(Cl)c(Nc2ccccc2C(=O)O)c1Cl` as the compound, how does the “activity change, negative = cytotoxicity” value read?
Answer: 0%

Question: Which “activity change, negative = cytotoxicity” value does the source give for `CN/C(=C\[N+](=O)[O-])NCCSCc1ccc(CN(C)C)o1` here?
Answer: 15.1%

Question: With `CSc1ccc(C(=O)c2[nH]c(=O)[nH]c2C)cc1` as the compound, how does the “activity change, negative = cytotoxicity” value read?
Answer: -1.5%

Question: For `CNCCC(Oc1ccccc1OC)c1ccccc1` (stereo unspecified), which “activity change, negative = cytotoxicity” value is on record?
Answer: -3.18%

Question: With `C=CCc1ccccc1OCC(O)CNC(C)C` (stereo unspecified) as the compound, how does the “activity change, negative = cytotoxicity” value read?
Answer: 8.88%

Question: With `Cc1nc2ccccn2c(=O)c1CCN1CCC(C(=O)c2ccc(F)cc2)CC1` as the compound, how does the “activity change, negative = cytotoxicity” value read?
Answer: 2.01%

Question: Which “activity change, negative = cytotoxicity” value does the source give for `Cc1ccc(=O)n(-c2ccccc2)c1` here?
Answer: -0.0175%

Question: With `C[n+]1cc2c3c(ccc2c2ccc4cc5c(cc4c21)OCO5)OCO3` as the compound, how does the Potency read?
Answer: 3.22 µM (active)

Question: With `CC[N+](C)(C)c1cccc(O)c1` as the compound, how does the “activity change, negative = cytotoxicity” value read?
Answer: 13.7% [at 25.7 µM]

Question: With `COc1ccc(CCN(C)CCCC(C#N)(c2cc(OC)c(OC)c(OC)c2)C(C)C)cc1OC` (stereo unspecified) as the compound, how does the “activity change, negative = cytotoxicity” value read?
Answer: -0.638%

Question: For `O=C(O)CP(=O)(O)O`, which “activity change, negative = cytotoxicity” value is on record?
Answer: 6.88%

Question: Which Potency does the source give for `OCCN1CCN(CCCN2c3ccccc3C=Cc3ccccc32)CC1` here?
Answer: 28.7 µM (active)

Question: With `CC(=O)Oc1cc(C(C)C)c(OCCN(C)C)cc1C` as the compound, how does the “activity change, negative = cytotoxicity” value read?
Answer: 2.42% [at 25.7 µM]

Question: Which “activity change, negative = cytotoxicity” value does the source give for `CC(C)NNC(=O)c1ccncc1` here?
Answer: 25.2%

Question: For `CN1CCN(C2=Nc3ccccc3Oc3ccc(Cl)cc32)CC1`, which “activity change, negative = cytotoxicity” value is on record?
Answer: -3.11% [at 25.7 µM]

Question: For `CCN(CC)CCOCCOC(=O)C1(c2ccccc2)CCCC1`, which “activity change, negative = cytotoxicity” value is on record?
Answer: 8.16%

Question: Which “activity change, negative = cytotoxicity” value does the source give for `CCCN1C[C@H](CSC)C[C@@H]2c3cccc4[nH]cc(c34)C[C@H]21` here?
Answer: -15.7%

Question: Which Potency does the source give for `CCN(CC)CCCN(c1ccccc1)C1Cc2ccccc2C1` here?
Answer: 14.4 µM (active)

Question: Which “activity change, negative = cytotoxicity” value does the source give for `NCCCNCCSP(=O)(O)O` here?
Answer: 1.96%

Question: For `CNC1(C)C2CCC(C2)C1(C)C` (stereo unspecified), which “activity change, negative = cytotoxicity” value is on record?
Answer: -0.179%

Question: Which “activity change, negative = cytotoxicity” value does the source give for `CCO/C([O-])=N/c1c[n+](N2CCOCC2)no1` here?
Answer: 14.5% [at 25.7 µM]

Question: With `CCn1cc(C(=O)O)c(=O)c2cc3c(cc21)OCO3` as the compound, how does the “activity change, negative = cytotoxicity” value read?
Answer: -20.7%

Question: With `CCCOc1ccccc1-c1nc2n[nH]nc2c(=O)[nH]1` as the compound, how does the “activity change, negative = cytotoxicity” value read?
Answer: -2.51%

Question: For `Brc1c(NC2=NCCN2)ccc2nccnc12`, which “activity change, negative = cytotoxicity” value is on record?
Answer: -4.64%

Question: With `Cc1cc(C)c(/C=C2\C(=O)Nc3ccccc32)[nH]1` as the compound, how does the “activity change, negative = cytotoxicity” value read?
Answer: 1.66%
